Values joined by “and” are separate entries in the source; they are usually repeats but may differ in a detail not shown here. Identical values can stand only once. Inconclusive results are not listed. Active and inactive are the calls of the source. The call rests on the fitted dose curve; in most records, active means well fitted curve in the direction sought with a large enough effect; inconclusive means small, poorly fitted or top-dose-only effect, or another doubt; inactive means no such curve, though single readings can be large; an effect the other way counts as inactive or inconclusive.

The nature of assay [1]: qHTS of pediatric cancer cell lines to identify multiple opportunities for drug repurposing: Primary screen for DAOY cells (AID 1347090). Further: nearly all actives have a fitted effect of over 55% in size. The method in brief:
(§1)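 Eight- or eleven-point concentration series, 48 h treatment at 37 degrees C in growth media; readout CellTiter-Glo luminescence. Potency and efficacy were taken from the concentration-response curves.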
For orientation: In qHTS, concentration-response curves come from the screen itself.

Assay [2] can be described thus: qHTS of pediatric cancer cell lines to identify multiple opportunities for drug repurposing: Primary screen for SJ-GBM2 cells (AID 1347091). The gist of the method:
as §1

Assay [3] can be described thus: qHTS of pediatric cancer cell lines to identify multiple opportunities for drug repurposing: Primary screen for A673 cells (AID 1347092). Further: nearly all actives have a fitted effect of over 45% in size. The method in brief: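 A673 cells (500-1,000 cells/well) were treated 48 hours at 37 degrees C with compounds at 11-point (0.78 nM to 46 µM) or 8-point (0.59 nM to 46 µM) dilutions. Viability read by CellTiter-Glo luminescence; concentration-response curves fitted.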

Assay [4] is described as follows: qHTS of pediatric cancer cell lines to identify multiple opportunities for drug repurposing: Primary screen for BT-37 cells (AID 1347094). The gist of the method: (§2)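 Phenotypic viability qHTS, 48 h compound exposure, CellTiter-Glo luminescence read-out; multi-concentration dosing so that potency and efficacy derive directly from the primary screen's curves.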
Assay [5] can be described thus: qHTS of pediatric cancer cell lines to identify multiple opportunities for drug repurposing: Primary screen for NB-EBc1 cells (AID 1347095). The gist of the method:
as §2

The nature of assay [6]: qHTS of pediatric cancer cell lines to identify multiple opportunities for drug repurposing: Primary screen for U-2 OS cells (AID 1347096). Further: nearly all actives have a fitted effect of over 50% in size. The gist of the method:
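Cells (500-1,000/well) in growth media were settled 5 h at 37 degrees C, then given compounds for 48 h. Viability was read as CellTiter-Glo luminescence. Primary runs used MIPE at 11 points (0.78 nM-46 µM) and NPC at 8 points (0.59 nM-46 µM); follow-ups used 11 points.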

Assay [7] is described as follows: qHTS of pediatric cancer cell lines to identify multiple opportunities for drug repurposing: Primary screen for Saos-2 cells (AID 1347097). Further: nearly all actives have a fitted effect of over 40% in size. The method in brief: as §2
Assay [8] is described as follows: qHTS of pediatric cancer cell lines to identify multiple opportunities for drug repurposing: Primary screen for SK-N-SH cells (AID 1347098). Further: nearly all actives have a fitted effect of over 65% in size. The method in brief:
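Cells (500-1,000/well) rested 5 h, then received compounds for 48 h; metabolically active cells were measured by CellTiter-Glo luminescence. Final concentrations spanned up to 46 µM (MIPE, 11-point) or 0.59 nM-46 µM (NPC, 8-point) in primary screens, 11-point in follow-ups.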

Assay [9] can be described thus: qHTS of pediatric cancer cell lines to identify multiple opportunities for drug repurposing: Primary screen for NB1643 cells (AID 1347099). Further: nearly all actives have a fitted effect of over 50% in size. The gist of the method: as §2
Assay [10] can be described thus: qHTS of pediatric cancer cell lines to identify multiple opportunities for drug repurposing: Primary screen for SK-N-MC cells (AID 1347093). The method in brief:
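Metabolically active cells were quantified by ATP-dependent luminescence (CellTiter-Glo, 15 min at room temperature) following 48 h treatment. Cells had been plated at 500-1,000 per well and settled for 5 h beforehand.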
Potency means the concentration at half of the fitted maximal effect.

`CCOC(=O)C1=C[C@@H](OC(CC)CC)[C@H](NC(C)=O)[C@@H](N)C1`: the Potency entry in assay [1], in [2], in [3], in assay [4], in assay [5] and in assay [6] was “inactive” throughout. For the same compound, the Potency result in [7], in [8] and in assay [9] was “inactive” each time.

In the case of `COc1ccc2cc([C@H](C)C(=O)O)ccc2c1`, the Potency result in assay [2], in [3], in assay [10], in [4], in assay [5] and in assay [6] was “inactive” in each case. The Potency result in assay [7], in assay [8] and in assay [9] was “inactive” throughout.

Take `COc1ccccc1N1CCN(CCN(C(=O)C2CCCCC2)c2ccccn2)CC1`: the Potency result in [2], in assay [3], in assay [10], in [4], in [6] and in assay [7] was “inactive” in each case. Besides, in assay [8], the Potency entry was “inactive”. Also, the Potency in [5] was 6.62 µM (active).

In the case of `Cc1cccc(C)c1OCC(=O)N[C@@H](Cc1ccccc1)[C@@H](O)C[C@H](Cc1ccccc1)NC(=O)[C@H](C(C)C)N1CCCNC1=O`, the Potency result in assay [1] and in assay [6] was “inactive” in each case. Besides, the Potency was 23.5 µM (active) in assay [3], 29.6 µM (active) in [10] and 20.9 µM (active) in assay [9].

Regarding `COc1cc2nc(N3CCN(C(=O)C4CCCO4)CC3)nc(N)c2cc1OC` (stereo unspecified), the Potency entry in assay [1], in assay [2], in assay [10], in [5], in assay [6] and in [7] was “inactive” throughout. The Potency result in assay [8] and in [9] was “inactive” each time.

On to `c1cnc2cc3c(cc2n1)C1CNCC3C1`, for which the Potency result in assay [2], in assay [3], in [4], in assay [5], in [6] and in assay [7] was “inactive” throughout. Besides, the Potency entry in assay [8] was “inactive”. The Potency in assay [10] is 4.69 µM (active).

Take `O=c1c(O)c(-c2ccc(O)cc2O)oc2cc(O)cc(O)c12`: the Potency entry in [2], in assay [3], in assay [10], in assay [4], in assay [5] and in assay [6] was “inactive” each time. Further, the Potency result in assay [8] and in assay [9] was “inactive” throughout.

For the compound `CC1(C)C(=O)N(CCN2CCC(C(=O)c3ccc(F)cc3)CC2)c2ccccc21`, the Potency result in assay [2], in assay [3], in assay [4], in assay [5], in [6] and in assay [7] was “inactive” in each case. Besides, the Potency in [10] was 10.5 µM (active).

Turning to `O=C(NOCC1CC1)c1ccc(F)c(F)c1Nc1ccc(I)cc1Cl`, the Potency in assay [2] is 9.35 µM (active); in assay [3], 10.6 µM (active) and 9.35 µM (active); in assay [10], 16.8 µM (active) and 1.87 µM (active); in [4] it was 24.6 µM (active) and 21.7 µM (active); in assay [5], 15 µM (active) and 8.33 µM (active); in assay [6], 18.7 µM (active). Moreover, the Potency was 10.6 µM (active) and 16.6 µM (active) in assay [7]; 19.4 µM (active) in [8]; 16.6 µM (active) in assay [9].

Regarding `NC(=NCc1ccccc1)NC(=O)c1nc(Cl)c(N)nc1N`, the Potency result in [2], in assay [4], in [5], in assay [6], in [7] and in [8] was “inactive” each time. Also, the Potency was 5.9 µM (active) in [3], 1.18 µM (active) in [10] and 9.35 µM (active) in [9].

For the compound `CCCCN(CCCC)CCC(O)c1cc2c(Cl)cc(Cl)cc2c2cc(C(F)(F)F)ccc12` (stereo unspecified), the Potency result in [1], in assay [3], in [5], in assay [6], in assay [8] and in [9] was “inactive” in each case. In addition, the Potency in [10] was 11.9 µM (active) and 33.2 µM (active).

Take `C[C@]12CCC(=O)C=C1CC[C@@H]1[C@H]2[C@@H](O)C[C@@]2(C)[C@H]1CC[C@]2(O)C(=O)CO`: the Potency entry in [2], in assay [10], in assay [4], in assay [5], in assay [6] and in assay [7] was “inactive” throughout. Further, the Potency in assay [3] is 18.7 µM (active).

In the case of `Oc1ccc(-c2nc(-c3ccc(F)cc3)c(-c3ccncc3)[nH]2)cc1`, the Potency in [1] was 23.5 µM (active); in [3], 14.8 µM (active); in assay [10], 2.35 µM (active); in [9], 10.5 µM (active). The Potency result in [4], in assay [5] and in assay [6] was “inactive” in each case.

As for `NS(=O)(=O)c1cc(C(=O)O)c(NCc2ccco2)cc1Cl`, the Potency result in assay [2], in assay [3], in assay [10], in assay [4], in assay [5] and in assay [6] was “inactive” each time. In addition, the Potency entry in assay [7], in [8] and in [9] was “inactive” each time.

Take `C[C@@H](N)C1CCC(C(=O)Nc2ccncc2)CC1` (stereo partly specified): the Potency result in assay [1], in [4], in assay [5], in assay [6] and in [9] was “inactive” in each case. Further, the Potency in assay [2] was 7.43 µM (active).

For the compound `Clc1ccc(C(Cn2ccnc2)OCc2ccsc2Cl)c(Cl)c1` (stereo unspecified), the Potency entry in assay [1], in [6] and in [8] was “inactive” in each case. Besides, the Potency in assay [3] was 23.5 µM (active); in assay [10], 2.66 µM (active); in assay [4], 0.001 µM (active); in [9], 11.9 µM (active).

For `CN(C)C(=O)COC(=O)Cc1ccc(OC(=O)c2ccc(N=C(N)N)cc2)cc1`, the Potency result in assay [1], in assay [2], in assay [4], in assay [6], in [7] and in [8] was “inactive” each time. In addition, the Potency result in assay [9] was “inactive”.

As to `CCN(CC)CCOc1ccc(Nc2ncc3cc(-c4c(Cl)cccc4Cl)c(=O)n(C)c3n2)cc1`, the Potency was 0.418 µM (active) in assay [2]; 0.118 µM (active) in [3]; 0.105 µM (active) in [10]; 6.11 µM (active) in assay [4]; 1.48 µM (active) in assay [5]; 1.18 µM (active) in assay [6]. For the same compound, the Potency is 296 nM (active) in assay [7], 0.242 µM (active) in assay [8] and 3.72 µM (active) in [9].

On to `O=C1c2ccccc2-c2n[nH]c3cccc1c23`, for which the Potency result in assay [2] and in assay [6] was “inactive” each time. Besides, the Potency is 1.87 µM (active) in assay [3]; 2.64 µM (active) in assay [10]; 3.43 µM (active) in assay [4]; 1.05 µM (active) in assay [5]; 5.41 µM (active) in assay [8]; 2.96 µM (active) in assay [9].

In the case of `CC(C)c1ccc2oc3nc(N)c(C(=O)O)cc3c(=O)c2c1`, the Potency result in assay [2], in [3], in [10], in [4], in assay [5] and in assay [6] was “inactive” each time. Also, the Potency entry in assay [7], in assay [8] and in assay [9] was “inactive” throughout.

The values above are taken from PubChem BioAssay (NCATS).
